Assay [1] can be described thus: qHTS assay for small molecule agonists of the p53 signaling pathway (AID 651631; calls by dose curve; note: nearly all actives have a fitted effect of over 15% in size). Summed up: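 Readout was fluorescence from the LiveBLAzer FRET substrate, applied for 2 h at room temperature after 16 h compound exposure at 37 °C. Cells were the p53RE-bla HCT-116 line, with beta-lactamase driven by p53 response elements.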
(In qHTS, concentration-response curves come from the screen itself.)

Assay [2] can be described thus: qHTS assay for small molecules that induce genotoxicity in human embryonic kidney cells expressing luciferase-tagged ATAD5 (AID 651632). Note: nearly all actives have a fitted effect of over 15% in size. Summed up:
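Genotoxicity read-out via ATAD5-luciferase: HEK293T cells, 16 hr compound incubation at 37C, Amplite detection.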

Assay [3] can be described thus: qHTS assay for small molecule agonists of the p53 signaling pathway - cell viability (AID 651633; calls by dose curve; note: series mostly up to about 83 µM; nearly all actives have a fitted effect of over 30% in size). The procedure, abridged: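 Viability counter-read: CellTiter-Glo luminescence (30 min, room temperature) in the same p53RE-bla plates. These plates had been exposed to compounds for 16 h at 37 C.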
Assay [4] can be described thus: qHTS assay for small molecules that induce genotoxicity in human embryonic kidney cells expressing luciferase-tagged ATAD5 - cell viability (AID 651634; calls by dose curve; note: nearly all actives have a fitted effect of over 25% in size). Summed up: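 Live-cell protease activity (CellTiter-Fluor, fluorescence) indicates viability. HEK293T cells with luciferase-tagged ATAD5; 15.5 hr compound treatment at 37C.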
Assay [5] is described as follows: qHTS assay for small molecule disruptors of the mitochondrial membrane potential - cell viability (AID 720634; calls by dose curve; note: nearly all actives have a fitted effect of over 20% in size; note: potency is the fitted concentration of half-maximal effect). Summed up:
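Human hepatoma HepG2 cells were treated for 1 hr with test chemicals, then given m-MPI dye and CellTiter-Glo. Cell viability reflects luminescence proportional to cellular ATP.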

Assay [6] can be described thus: qHTS assay for small molecule disruptors of the mitochondrial membrane potential (AID 720635). Note: potency is the fitted concentration of half-maximal effect. The procedure, abridged:
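Mitochondrial membrane potential tracked with Mito-MPS dye, red aggregates (ex 540/em 590 nm) against green monomers (ex 490/em 535 nm). Compound treatment 1 hr at 37C, dye 30 min in HepG2.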

Assay [7] in a line: qHTS assay to test for compound auto fluorescence at 590 nm (red) in HepG2 cells (AID 720674). Summed up:
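We screened compounds on adherent HepG2 cells, incubating them for an hour at 37 C in 5% CO2 before reading emission at 590 nm under 540 nm excitation; values reflect equivalence to Rose Bengal sodium fluorescence.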

Assay [8] can be described thus: qHTS assay to test for compound auto fluorescence at 535 nm (green) in HepG2 cells (AID 720675).
Assay [9] is described as follows: qHTS assay to test for compound auto fluorescence at 460 nm (blue) in HEK293 cells (AID 720678). The procedure, abridged:
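Cells were seeded and left to adhere for 4-5 hr at 37C. Compounds were then pin-transferred. After an overnight incubation at 37C under 5% CO2, intrinsic fluorescence at 405/460 nm was measured and referenced to triamterene.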

The nature of assay [10]: qHTS assay to test for compound auto fluorescence at 590 nm (red) in HEK293 cells (AID 720679). The procedure, abridged:
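Each well held 2,000 HEK293 cells in medium containing 10% dialyzed FBS. Following 4-5 hr attachment at 37C, 23 nL test compound or DMSO was added; plates sat overnight, and red fluorescence (540/590nm) was recorded.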

Molecules are shown by their SMILES. Values joined by “and” are separate entries in the source; they are usually repeats but may differ in a detail not shown here. Identical values can stand only once. Inconclusive results are not listed. More than one record can exist for a structure, and the calls need not agree. Active and inactive are the calls of the source. Unless noted, calls come from the whole dose curve; as a rule, active = well fitted curve in the direction sought with a large enough effect in the repeat runs; inconclusive = weak or mixed curves; inactive = no such curve, though single readings can be large; an effect the other way counts as inactive or inconclusive.

Take `Cc1ccc(N=C=O)cc1N=C=O`: the Potency entry in [1], in assay [2], in assay [3], in assay [4] and in assay [5] was “inactive” throughout. Further, in assay [6], the Potency is 19.8 µM (active). Moreover, the molecule was called inactive in [7], in [8] and in [9].

Consider `C=CC#N`, for which the Potency entry in assay [1], in assay [2], in assay [3], in assay [5] and in assay [6] was “inactive” throughout. Further, the outcome in assay [7], in [8] and in assay [9] was inactive.

Turning to `COC(=O)Nc1cccc(OC(=O)Nc2cccc(C)c2)c1`, the Potency entry in assay [1], in [2], in assay [3] and in assay [4] was “inactive” in each case. For the same molecule, the Potency in assay [5] was 7.7 µM (active); in assay [6], 2.73 µM (active) and 3.86 µM (active). In addition, the outcome in assay [7], in assay [8], in assay [9] and in [10] was inactive.

Take `FC(F)(F)c1ccc(Cl)cc1`: the Potency result in assay [1], in assay [2], in [3], in assay [4], in [5] and in [6] was “inactive” each time. The result in assay [7], in assay [8], in assay [9] and in assay [10] was inactive.

As to `CN(C)C(=O)Nc1cccc(C(F)(F)F)c1`, the Potency result in assay [1], in [2], in assay [3], in assay [4], in [5] and in [6] was “inactive” in each case. Moreover, the molecule was called inactive in assay [7], in [8] and in assay [9].

As for `COc1nc(NC(C)C)nc(NC(C)C)n1`, the Potency entry in assay [1], in assay [2], in assay [3], in [4], in assay [5] and in assay [6] was “inactive” in each case. In addition, the result in assay [7], in assay [8], in assay [9] and in assay [10] was inactive.

As to `Clc1cnc(Oc2ccc(Oc3ncc(Cl)cc3Cl)cc2)c(Cl)c1`, the Potency result in assay [1], in assay [2], in assay [3] and in [5] was “inactive” each time. The Potency in assay [6] was 10.7 µM (active) and 48.6 µM (active). In addition, the molecule was classed as inactive in assay [7], in assay [8], in assay [9] and in assay [10].

As to `Nc1cc(Cl)cc(Cl)c1`, the Potency result in assay [1], in [2], in assay [4], in [5] and in [6] was “inactive” in each case. Moreover, the molecule was classed as inactive in [7], in assay [8], in [9] and in assay [10].

Turning to `OCc1ccco1`, the Potency result in [1], in assay [2], in [5] and in [6] was “inactive” each time. Further, the result in assay [7], in [8], in assay [9] and in assay [10] was inactive.

On to `Cc1cccc(C)c1N`, for which the Potency entry in assay [1], in assay [2], in [5] and in assay [6] was “inactive” in each case. Besides, the result in assay [7], in assay [8] and in assay [9] was inactive.

For the molecule `COP(=S)(OC)Oc1ccc(SC)c(C)c1`, the Potency entry in [1], in assay [2] and in assay [4] was “inactive” in each case. Further, the Potency entry was “inactive and 24.3 µM (active)” in assay [5]; 53.9 µM (active) and 27.3 µM (active) in assay [6]. The call in assay [7], in [8], in [9] and in assay [10] was inactive.

With `CCNc1nc(Cl)nc(NC(C)C)n1`, the Potency entry in assay [1], in assay [2] and in [3] was “inactive” each time. Moreover, the molecule was classed as inactive in [7], in [8], in [9] and in [10].

For `CC(=O)C1CCOC1=O` (stereo unspecified), the Potency result in [1], in [2], in assay [4], in assay [5] and in assay [6] was “inactive” throughout. In addition, the molecule was classed as inactive in assay [7], in assay [8] and in assay [9].

Take `CCOP(=S)(OCC)Oc1ccc([N+](=O)[O-])cc1`: the Potency result in assay [1], in assay [2], in assay [3] and in [5] was “inactive” each time. In addition, in assay [6], the Potency was 55.1 µM (active) and inactive. The result in assay [7], in assay [8], in assay [9] and in [10] was inactive.

Take `CN(C)C(=O)C(c1ccccc1)c1ccccc1`: the Potency entry in assay [1], in assay [2], in assay [4], in [5] and in assay [6] was “inactive” throughout. Besides, the call in assay [7], in [8] and in assay [9] was inactive.

Consider `C=CC(=O)OCCCCCC(C)C`, for which the Potency result in [1], in assay [2], in assay [4], in assay [5] and in assay [6] was “inactive” in each case. The call in [7], in [8] and in assay [9] was inactive.

Turning to `CNC(=O)O/N=C(\SC)C(=O)N(C)C`, the Potency result in assay [1], in assay [2], in assay [5] and in assay [6] was “inactive” each time. The outcome in [7], in assay [8] and in assay [9] was inactive.

Consider `ClCCOCCCl`, for which the Potency result in assay [1], in assay [2], in assay [5] and in [6] was “inactive” each time. The call in [7], in assay [8] and in assay [9] was inactive.

As to `CCCOC(=O)c1ccccc1C(=O)OCCC`, the Potency entry in [1], in assay [2], in assay [3] and in assay [5] was “inactive” each time. The outcome in assay [7], in assay [8], in [9] and in [10] was inactive.

On to `N#Cc1ccccn1`, for which the Potency result in assay [1], in [2], in assay [4], in assay [5] and in assay [6] was “inactive” each time. Besides, the outcome in assay [7], in assay [8] and in assay [9] was inactive.

Turning to `CNC(=O)Oc1cccc2ccccc12`, the Potency entry in assay [1], in assay [2], in [3] and in [5] was “inactive” each time. The Potency in [6] is 13.3 µM (active). Further, the call in assay [7], in assay [8], in assay [9] and in assay [10] was inactive.

For `CC(C)CCCCCCOC(=O)c1ccccc1C(=O)OCCCCCCC(C)C`, the Potency entry in assay [1], in assay [2], in assay [3], in assay [5] and in [6] was “inactive” each time. Also, the molecule was called inactive in [7], in assay [8], in assay [9] and in assay [10].

Consider `Cc1cccc(C)c1NC(=O)CN1CCCC1=O`, for which the Potency result in assay [1], in assay [2], in assay [5] and in assay [6] was “inactive” in each case. Besides, the result in [7], in assay [8] and in assay [9] was inactive.

Turning to `CC(C)(C)C(=O)CCl`, the Potency result in assay [1], in assay [2], in assay [3], in assay [5] and in assay [6] was “inactive” throughout. Moreover, the molecule was classed as inactive in assay [7], in [8] and in assay [9].

On to `N#CN=C(N)N`, for which the Potency result in assay [1], in assay [2], in assay [3], in assay [5] and in assay [6] was “inactive” each time. Moreover, the molecule was called inactive in assay [7], in [8], in assay [9] and in [10].

On to `Cl[C@H]1OCCO[C@@H]1Cl`, for which the Potency result in [1], in [2], in assay [4], in assay [5] and in [6] was “inactive” each time. Further, the result in [7], in assay [8], in [9] and in assay [10] was inactive.

With `CNC(=O)O/N=C/C(C)(C)SC`, the Potency entry in [1], in assay [2], in assay [3] and in assay [5] was “inactive” in each case. Besides, the outcome in assay [7], in [8] and in [9] was inactive.

The values are drawn from PubChem BioAssay (Tox21).
